HT1080-NT tox: kills 2HG-producing HT-1080-NT fibrosarcoma cells | hit rate 1.6% among 360,000 | AID 686970 | HT-1080-NT fibrosarcoma viability, CellTiter-Glo ATP luminescence, 48 h | Potency, µM (doses to about 46.1 µM), for inactives: at the highest dose activity, negative = less viability, hits mostly cytotoxic;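 note: NT is the 2HG producing partner of a matched IDH1 knockdown line; potency is the fitted concentration of half-maximal effect; 0% = DMSO-treated cells and -100% = media-only wells without cells; nearly all actives have a fitted effect of over 55% in size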
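HT-1080-NT fibrosarcoma cells (2HG-overproducing), 750 cells/well in RPMI with 5% FBS, dosed after 2 h and incubated 48 h at 37C. CellTiter-Glo luminescence normalized to DMSO and no-cell wells; concentration-response curves fitted and classed.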
HT1080 IDH1KD tx: HT-1080 IDH1 knockdown cell toxicity (counter line); HT-1080 IDH1 knockdown viability, ATP luminescence, 48 h; Potency, µM (top dose mostly 46.1 µM), without a hit: top-dose activity, negative = toxicity, most hits filed as cytotoxic; hit rate 2% among 360,000; AID 686971;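 note: potency is the fitted concentration of half-maximal effect; 0% = DMSO wells and -100% = cell-free medium wells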
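CellTiter-Glo luminescence after 48 h compound exposure at 37 degrees C of IDH1-knockdown HT-1080 cells in 5% FBS RPMI. %Activity scaled between DMSO wells and cell-free media wells, with curves fitted and assigned curve classes.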
IL-1B inflam inh: inflammasome signaling inhibition, IL-1 beta readout; THP-1 LPS/ATP IL-1B secretion, AlphaLISA, 16 h; hits give low values; activity change, % at 57.5 µM; hit rate 4.7% among 360,000; in the data active = activity change below about -50%; inconclusive = mostly about -30% to -49%
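THP-1 cells pretreated 1 hr with compounds (up to 57.5 uM final), then stimulated with LPS (250 ng/mL final) plus ATP (1.25 mM final); secreted IL-1B measured by AlphaLISA after 16 hr, decreased signal indicating inhibition.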
DT40 TDP1 no CPT: qHTS for Inhibitors of human tyrosyl-DNA phosphodiesterase 1 (TDP1): qHTS in cells in absence of CPT | DT40 Tdp1-/- hTDP1 cells, no CPT, ATP luminescence, 48 h | Potency, µM (series often up to 46.2 µM), for the others: top-dose activity change, negative = growth inhibition, actives largely listed as inhibitors | hit rate 15% among 420,000; note: potency is the fitted concentration of half-maximal effect; nearly all actives have a fitted effect of over 55% in size
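Luminescent ATP content (CellTiter-Glo) served as the growth readout. Knockout chicken DT40 cells expressing human TDP1 were exposed to compounds without camptothecin for a minimum 48 hr at 37 °C.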
TDP1 cell CPT: DT40-hTDP1 cell growth loss with CPT | chicken DT40 Tdp1-/-;hTDP1 cells + 20 nM CPT, ATP luminescence, 48 h | hit rate 12% among 420,000 | Potency, µM (titrated, usually from 46.2 µM), for inactives: top-dose activity change, negative = growth inhibition, actives largely listed as inhibitors | AID 686979; note: potency is the fitted concentration of half-maximal effect; nearly all actives have a fitted effect of over 55% in size
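Chicken DT40 Tdp1-/- cells complemented with human TDP1, 400 cells/well, exposed to compounds plus 20 nM camptothecin for at least 48 h at 37 C; viability read as ATP content by CellTiter-Glo luminescence.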
Active calls of the source: *; ? = inconclusive; . = no result given. Compounds with a hit are over-represented: about 19% of the library has one in this group of screens. Unless noted, calls come from the whole dose curve; as a rule, active = well fitted curve in the direction sought with a large enough effect; inconclusive = small, poorly fitted or top-dose-only effect, or another doubt; inactive = no such curve, though single readings can be large; an effect the other way counts as inactive or inconclusive. Unless noted, % is set by controls: 0 for no effect and ±100 for the full control effect.

SMILES	HT1080-NT tox	HT1080 IDH1KD tx	IL-1B inflam inh	DT40 TDP1 no CPT	TDP1 cell CPT
Cc1cc(CNC(=O)C2(C(F)(F)F)CC(CCCO)CCCO2)nn1C (stereo unspecified)	6.4%	5.6%	-4.1	-5.3%	-1.9%
O=C(N/C(=C/c1cccc([N+](=O)[O-])c1)C(=O)N1CCCCC1)c1ccco1	-0.1%	6.0%	-4.7	4.8%	-1.3%
O=C(C1CC1)N1CCN(c2nc3c(Cl)cccc3s2)CC1	.	.	.	20.6µM*	20.6µM*
Cc1cccc(OCC(=O)Nc2ccc3nc(Nc4cccc(C(F)(F)F)c4)cc(C)c3c2)c1	.	.	.	13µM*	20.6µM*
COc1ccc(CNC(=O)C2(C)Cc3c(-c4cccc(NC(C)=O)c4)ccnc3O2)cc1OC (stereo unspecified)	-26.6%	?	31.2	18.4µM*	?
CCOc1ccc(-c2[nH]ncc2-c2ccccc2)c(O)c1	-0.6%	-5.8%	-0.3	?	-30.7%
CC1CCCC(NS(=O)(=O)c2cccc3nsnc23)C1C (stereo unspecified)	-2.5%	-0.8%	-1.7	?	?
C[C@H]1COc2cc(N3CCC[C@@H]3CO)ccc2S(=O)(=O)N1	19.3%	5.7%	36.5	-9.1%	-4.0%
COc1ccc(OC(=O)c2cccc([N+](=O)[O-])c2)c(C(=O)/C=C/c2cccs2)c1	?	?	-53.2*	?	?
CCCCCCCn1c2c(c(=N)c3c1CCC3)CCCC2	9.2µM*	7.31µM*	-27.1	0.326µM*	0.411µM*
COc1ccc(OC)c(N2CC(O)(c3cccs3)[N+]3=C2SCCC3)c1 (stereo unspecified)	-0.6%	-1.3%	-14.7	-12.9%	-9.9%
CC(=O)N1CCN(c2ccc(NC(=O)c3ccc(N4CCCC4)c([N+](=O)[O-])c3)cc2Cl)CC1	?	?	-21.3	?	?
CCNC(=O)NC(=O)C(C)Sc1ncc(C(F)(F)F)cc1Cl (stereo unspecified)	7.7%	-0.4%	-5.6	?	5.1%
CC(C)c1cc(Cn2c3ccccc3c(=O)n2C(C)Cn2cc(-c3ccc(C(C)(C)C)cc3)nn2)on1 (stereo unspecified)	?	?	-28.9	14.6µM*	?
COc1ccc(-c2cc(NCc3ccc(C)cc3)n3cnnc3n2)cc1	.	.	.	13µM*	14.6µM*
CCOc1ccc(CCNC(=O)Cn2c(C)c3cnn(-c4ccccc4)c(=O)c3c2C)cc1	.	.	.	-10.3%	-14.1%
CC(Sc1nnc(Nc2ccccc2)s1)C(=O)NC1CCCc2ccccc21 (stereo unspecified)	-2.6%	-1.0%	-5.0	23.1µM*	?
Fc1cccc(CSc2ccc(-c3ccc4c(c3)OCO4)nn2)c1	-28.0%	?	-1.7	-5.3%	-0.3%
O=Cc1c[nH]c2ccc(NC(=O)OCc3ccccc3)cc12	-5.2%	-38.3%	?	?	?
CCOc1ccc2c(c1)C(N(CCN1CCOCC1)C(=S)Nc1ccccc1OC)CC(C)(C)O2 (stereo unspecified)	2.4%	-0.8%	?	?	-28.9%
O=C(/C=C/c1ccc(F)cc1)NC(=S)Nc1ccccc1	?	-17.2%	?	20.6µM*	?
CC(=O)Nc1nonc1-c1nnc(SCC(=O)Nc2c(C)cccc2C)n1-c1ccccc1	.	.	.	-29.0%	?
COCCCNC(=O)/C(C#N)=C/c1c(N2CCN(c3cccc(Cl)c3)CC2)nc2c(C)cccn2c1=O	3.0%	0.8%	-66.3*	?	?
N#CCCN1CCN(S(=O)(=O)c2ccc(C3CCCCC3)cc2)CC1	-4.2%	-3.0%	0.0	-12.9%	13µM*
CCCCc1ccc(NC(=O)N2CCN(c3cc(C)nc4ccccc34)CC2)c(C)c1	?	-27.7%	-66.9*	?	?
COc1ccccc1NC(=O)Cn1ncc2c1-c1ccccc1OC2	-3.2%	2.0%	-21.8	?	14.6µM*
O=C(CC1C(=O)OCCN1Cc1ccccc1)Nc1cccc(Cl)c1 (stereo unspecified)	.	.	.	-23.6%	?
COc1ccc(CC(=S)N2CCOCC2)cc1	12.9%	11.6%	39.6	18.4µM*	?

Source: PubChem BioAssay
